We go through 8 compounds from PubChem BioAssay (Tox21).

Molecules are shown by their SMILES. Unmarked numbers belong to inactive results. Records with an inconclusive call do not appear. Active and inactive are the calls of the source. Unless noted, the call rests on the fitted dose curve; in most records, active means well fitted curve in the direction sought with a large enough effect in the repeat runs; inconclusive means weak or mixed curves; inactive means no such curve, though single readings can be large; an effect the other way counts as inactive or inconclusive.

Experiment [1] addresses Thyrotropin receptor (Homo sapiens) (UniProt P16473). Nature of the experiment: qHTS assay to identify small molecule antagonists of the thyroid stimulating hormone receptor (TSHR) signaling pathway (AID 1259385; calls by dose curve; further: nearly all actives have a fitted effect of over 20% in size). In a few lines:
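Antagonist mode: compound-treated TSHR-expressing HEK293 cells were stimulated with 1.5 ng/mL TSH (final) in presence of Ro20-1724 for 30 min at RT. HTRF cAMP detection after 1 h; each compound tested at 15 concentrations, triplicate.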
For orientation: In qHTS, concentration-response curves come from the screen itself.

Experiment [2] in a line: qHTS assay to identify small molecule agonists of the estrogen receptor alpha (ER-alpha) signaling pathway in the presence of an antagonist - cell viability counter screen (AID 1259386).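 Further: series mostly up to about 92 µM; cells exposed to compounds for 22 h at 37 °C before the viability read; nearly all actives have a fitted effect of over 30% in size.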 In a few lines:
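Cytotoxicity was measured in parallel with the ERE-luciferase agonist screen, in the same wells. The cells were VM7Luc4E2, which endogenously express ER-alpha, and treatment was with compounds plus 10.0nM ICI-182,780 for 22hr.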

Experiment [3] concerns the target Progesterone receptor (Homo sapiens) (UniProt P06401). Nature of the experiment: qHTS assay to identify small molecule agonists of the progesterone receptor (PR) signaling pathway (AID 1346784; calls by dose curve; further: nearly all actives have a fitted effect of over 30% in size; further: potency means the concentration at half of the fitted maximal effect). In a few lines: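 PR-UAS-bla HEK 293T cells carrying a UAS-driven beta-lactamase reporter were seeded in medium with 2% charcoal-stripped FBS, preincubated 6 hr at 37C, then exposed to compounds in DMSO for 16 hr; agonism was read by LiveBLAzer B/G FRET fluorescence.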

Experiment [4] has the same target. Nature of the experiment: qHTS assay to identify small molecule antagonists of the progesterone receptor (PR) signaling pathway (AID 1346795; active means well fitted inhibition curve with a large enough effect in the signal ratio in the repeat runs, not every such curve was filed as active; the % refers to the signal ratio). In a few lines: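 PR-UAS-bla HEK293T cells carrying a UAS-driven beta-lactamase reporter were plated in medium with 2% charcoal-stripped FBS and rested 6 hr at 37C. Compounds were added with 1 nM R5020 (final) for 16 hr, then FRET substrate loaded 2 hr at room temperature.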

A short description of experiment [5]: qHTS assay to identify small molecule antagonists of the progesterone receptor (PR) signaling pathway - cell viability counter screen (AID 1346798). Further: series mostly up to about 92 µM; nearly all actives have a fitted effect of over 50% in size. In a few lines: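 PR-UAS-bla HEK293T cells in medium with 2% charcoal-stripped FBS were treated with compounds plus R5020 for 16 hr at 37C. Cell viability was then read by CellTiter-Glo luminescence after 30 min at room temperature in the same wells.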

The nature of experiment [6]: qHTS assay to identify small molecule agonists of the progesterone receptor (PR) signaling pathway - cell viability counter screen (AID 1346799; calls by dose curve; further: nearly all actives have a fitted effect of over 45% in size). In a few lines:
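PR-UAS-bla HEK293T cells, 3,000 per well in medium with 2% charcoal-stripped FBS, were preincubated 6 hr at 37C, then exposed to compounds for 16 hr; viability was read as CellTiter-Glo luminescence after 30 min at room temperature.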

The nature of experiment [7]: qHTS assay to identify small molecule antagonists of the TGF-beta/Smad signaling pathway - cell viability counter screen (AID 1346824). Further: nearly all actives have a fitted effect of over 50% in size. In a few lines:
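Cytotoxicity counter-screen run in the same wells as the beta-lactamase Smad reporter read: CellTiter-Glo luminescence after 30 min at room temperature. HEK 293T SBE-bla cells had 5 hr compound exposure at 37 C with TGF-beta1 (0.25 ng/mL stock).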

Experiment [8] is described as follows: qHTS assay to identify small molecule agonists of the TGF-beta/Smad signaling pathway - cell viability counter screen (AID 1346829). Further: top concentration of the series differs between compounds; nearly all actives have a fitted effect of over 45% in size. In a few lines: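 Here the cytotoxicity of library compounds is measured in SBE-bla HEK 293T cells treated for 5 hr, using CellTiter-Glo added to wells already read for the beta-lactamase reporter.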
Experiment [9] in a line: qHTS assay to identify small molecule agonists of the TGF-beta/Smad signaling pathway (AID 1346859; active means well fitted activation curve with a large enough effect in the signal ratio in the repeat runs, not every such curve was filed as active; the % refers to the signal ratio; further: series mostly up to about 77 µM). In a few lines:
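HEK 293T cells stably carrying a beta-lactamase reporter driven by the Smad binding element were seeded overnight, exposed to DMSO-dissolved compounds for 5 hr at 37 C, 5% CO2, then loaded with FRET substrate for 2 hr at room temperature.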

Experiment [10] has as its target Thyrotropin-releasing hormone receptor (Homo sapiens) (UniProt P34981). Nature of the experiment: qHTS assay to identify small molecule antagonists of the thyrotropin-releasing hormone receptor (TRHR) signaling pathway (AID 1346877; active means well fitted inhibition curve with a large enough effect in the repeat runs, not every such curve was filed as active; further: series mostly up to about 51 µM). In a few lines: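 Antagonism is measured as suppression of the calcium response to 1 nM TRH in TRHR-HEK293 cells that have been dye-loaded for 2 h at 37 °C after overnight plating. Each compound is tested at 15 concentrations in triplicate.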

Experiment [11] has the same target. Nature of the experiment: qHTS assay to identify small molecule agonists of the thyrotropin-releasing hormone receptor (TRHR) signaling pathway (AID 1346891; calls by dose curve; further: series mostly up to about 58 µM). In a few lines:
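TRHR-expressing HEK293 cells were plated 18 h at 37 °C/5% CO2, loaded with calcium dye 2 h at 37 °C, then given compound in DMSO; fluorescence was read kinetically for 3 min at 1 s intervals.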

The nature of experiment [12]: Human pregnane X receptor (PXR) small molecule agonists, qHTS cell viability counter screen (AID 1346977). Further: nearly all actives have a fitted effect of over 50% in size. In a few lines:
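PXR-Luc HepG2 cells in medium with 5% charcoal-stripped FBS were pre-incubated 5hr, then exposed to compounds for 24hr at 37C. Viability was read in the same wells by CellTiter-Fluor fluorescence, reagent added after 23hr with a 1hr incubation.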

Experiment [13] in a line: Caspase-3/7 induction in HepG2 cells by small molecules, qHTS assay (AID 1346978). Further: nearly all actives have a fitted effect of over 15% in size. In a few lines: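 Caspase-3/7 induction was measured by Caspase-Glo 3/7 luminescence (30 min, room temperature) after a 17 hr compound exposure of wild-type HepG2 cells seeded at 2,000 per well and pre-incubated 5 hr.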
The nature of experiment [14]: Caspase-3/7 induction in CHO-K1 cells by small molecules, qHTS cell viability counter screen (AID 1346979). Further: nearly all actives have a fitted effect of over 35% in size. In a few lines: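 Wild-type CHO-K1 cells were seeded at 1,500 per well, rested 5hr at 37 C, then exposed to compounds in DMSO. After 16hr, CellTiter-Fluor reagent was added and fluorescence read 1hr later as the viability measure.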
Experiment [15] is described as follows: Caspase-3/7 induction in CHO-K1 cells by small molecules, qHTS assay (AID 1346980). Further: nearly all actives have a fitted effect of over 15% in size. In a few lines:
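Luminescent Caspase-Glo 3/7 read (30min, room temperature) quantified apoptosis induction. Cells were wild-type CHO-K1, treated with compound for 17hr at 37 C and 5% CO2.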

A short description of experiment [16]: Caspase-3/7 induction in HepG2 cells by small molecules, qHTS cell viability counter screen (AID 1346981). Further: series mostly up to about 92 µM; nearly all actives have a fitted effect of over 30% in size. In a few lines: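 Cell viability is measured as a cytotoxicity counter screen alongside the Caspase-Glo 3/7 readout in identical wells. Wild-type HepG2 cells are treated with test compounds for 16 hr at 37 C before CellTiter-Fluor addition and a 1-hr incubation.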

Experiment [17] has as its target Nuclear receptor subfamily 1 group I member 2 (Homo sapiens) (UniProt O75469). In words: Human pregnane X receptor (PXR) small molecule agonists, qHTS assay (AID 1346982). Further: nearly all actives have a fitted effect of over 35% in size. Further: potency means the concentration at half of the fitted maximal effect. In a few lines: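 Cells: HepG2 stably carrying PXR-Luc. Medium held 5% charcoal-stripped FBS. Compounds in DMSO added after 5 hr plating, incubated 24 hr, then luminescence quantified with ONE-Glo.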

The target in experiment [18] is Nuclear receptor subfamily 1 group I member 2 (Rattus norvegicus) (UniProt Q9R1A7). In words: Rat pregnane X receptor (rPXR) activation by small molecules, qHTS assay (AID 1346983). Further: nearly all actives have a fitted effect of over 20% in size. As to conditions: rPXR luciferase reporter cells, One-Glo luminescence, 24 h; stronger effect = higher value. In a few lines:
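Luminescent readout (One-Glo luciferase, 30 min room temperature) followed 24 hr compound treatment at 37 C of rPXR cells plated 2,000 per well and preincubated 5hr; qHTS format with compounds delivered in DMSO.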

The target in experiment [19] is Nuclear receptor subfamily 1 group I member 2 (Homo sapiens) (UniProt O75469). In words: CYP3A4 induction through human pregnane X receptor (PXR) by small molecules, qHTS assay (AID 1346984). Further: nearly all actives have a fitted effect of over 40% in size. In a few lines: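 Quantitative HTS in DPX-2 cells, i.e. HepG2 transfected with PXR response element and CYP3A4-promoter luciferase. Compounds in DMSO incubated 24hr at 37C; then P450-Glo CYP3A4 substrate, 3uM final, 3hr; One-Glo luminescence.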
Sequence of Nuclear receptor subfamily 1 group I member 2 (Homo sapiens) (O75469 whole entry, looked up): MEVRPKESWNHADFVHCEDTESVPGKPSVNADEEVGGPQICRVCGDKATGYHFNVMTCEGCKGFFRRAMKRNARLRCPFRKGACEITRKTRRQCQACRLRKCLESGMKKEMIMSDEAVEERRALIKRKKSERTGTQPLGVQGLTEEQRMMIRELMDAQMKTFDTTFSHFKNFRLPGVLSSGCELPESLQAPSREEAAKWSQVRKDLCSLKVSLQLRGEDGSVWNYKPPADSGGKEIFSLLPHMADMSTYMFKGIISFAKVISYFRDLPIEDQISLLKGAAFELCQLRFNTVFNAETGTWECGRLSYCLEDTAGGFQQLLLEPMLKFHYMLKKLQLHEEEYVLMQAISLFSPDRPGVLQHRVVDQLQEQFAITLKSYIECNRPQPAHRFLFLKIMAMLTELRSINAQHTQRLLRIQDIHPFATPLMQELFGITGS

Experiment [20] shares this target. In words: Human pregnane X receptor (PXR) activation by small molecules, qHTS assay (AID 1346985). Further: nearly all actives have a fitted effect of over 40% in size. In a few lines:
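DPX-2 cells (HepG2 co-transfected with a PXR response element and a CYP3A4-promoter luciferase construct) were seeded at 2,000 per well, rested 5 hr at 37C, then exposed to DMSO-dissolved compounds for 24 hr. Activation was read as luciferase luminescence.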
On the % scale 0 is the no-effect control and ±100 the full control effect.

Sequence of Thyrotropin receptor (Homo sapiens) (P16473 whole entry, looked up): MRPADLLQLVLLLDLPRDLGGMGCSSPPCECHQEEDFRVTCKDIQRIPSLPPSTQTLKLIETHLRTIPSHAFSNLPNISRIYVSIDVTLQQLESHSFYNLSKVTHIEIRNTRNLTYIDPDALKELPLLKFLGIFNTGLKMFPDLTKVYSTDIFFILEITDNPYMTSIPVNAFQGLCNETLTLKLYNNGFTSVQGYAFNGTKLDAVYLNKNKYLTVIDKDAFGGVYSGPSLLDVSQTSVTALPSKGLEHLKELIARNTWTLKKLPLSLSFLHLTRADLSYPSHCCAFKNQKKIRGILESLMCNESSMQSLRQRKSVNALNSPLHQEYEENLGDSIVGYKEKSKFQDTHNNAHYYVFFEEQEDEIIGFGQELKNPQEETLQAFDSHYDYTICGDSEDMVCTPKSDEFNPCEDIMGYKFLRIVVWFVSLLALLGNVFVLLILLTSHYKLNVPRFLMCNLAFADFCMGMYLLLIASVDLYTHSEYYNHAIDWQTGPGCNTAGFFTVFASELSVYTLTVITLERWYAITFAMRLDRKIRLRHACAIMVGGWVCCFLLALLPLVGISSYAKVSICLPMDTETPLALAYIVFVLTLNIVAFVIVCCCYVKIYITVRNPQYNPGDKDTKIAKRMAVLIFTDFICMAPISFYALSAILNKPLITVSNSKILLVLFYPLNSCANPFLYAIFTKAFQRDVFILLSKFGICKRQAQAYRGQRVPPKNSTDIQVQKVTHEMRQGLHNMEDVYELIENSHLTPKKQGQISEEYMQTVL
Sequence of Progesterone receptor (Homo sapiens) (P06401 whole entry, looked up): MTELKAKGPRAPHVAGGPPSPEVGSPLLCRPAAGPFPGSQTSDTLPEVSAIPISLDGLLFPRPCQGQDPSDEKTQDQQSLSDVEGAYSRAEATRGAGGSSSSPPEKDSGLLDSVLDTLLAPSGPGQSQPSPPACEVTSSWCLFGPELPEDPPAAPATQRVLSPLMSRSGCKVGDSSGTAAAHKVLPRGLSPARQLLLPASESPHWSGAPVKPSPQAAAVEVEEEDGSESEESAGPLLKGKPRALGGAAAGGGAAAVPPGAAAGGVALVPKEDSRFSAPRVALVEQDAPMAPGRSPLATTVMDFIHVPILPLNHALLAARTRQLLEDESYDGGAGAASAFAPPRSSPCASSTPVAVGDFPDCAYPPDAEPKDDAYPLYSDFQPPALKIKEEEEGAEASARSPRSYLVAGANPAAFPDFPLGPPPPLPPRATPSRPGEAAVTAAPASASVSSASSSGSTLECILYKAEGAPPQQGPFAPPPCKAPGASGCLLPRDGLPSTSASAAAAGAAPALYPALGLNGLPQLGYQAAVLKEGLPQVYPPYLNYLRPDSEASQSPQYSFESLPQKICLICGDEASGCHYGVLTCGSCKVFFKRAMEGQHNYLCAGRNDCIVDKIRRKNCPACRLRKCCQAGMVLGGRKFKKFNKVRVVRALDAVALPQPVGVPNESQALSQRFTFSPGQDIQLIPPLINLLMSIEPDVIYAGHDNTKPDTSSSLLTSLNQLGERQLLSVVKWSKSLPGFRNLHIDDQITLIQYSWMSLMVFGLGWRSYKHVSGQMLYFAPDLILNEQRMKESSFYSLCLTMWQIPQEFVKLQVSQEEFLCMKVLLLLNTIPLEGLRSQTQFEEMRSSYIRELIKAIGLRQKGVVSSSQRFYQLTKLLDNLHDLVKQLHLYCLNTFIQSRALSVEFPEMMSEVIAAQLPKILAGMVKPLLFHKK
Sequence of Thyrotropin-releasing hormone receptor (Homo sapiens) (P34981 whole entry, looked up): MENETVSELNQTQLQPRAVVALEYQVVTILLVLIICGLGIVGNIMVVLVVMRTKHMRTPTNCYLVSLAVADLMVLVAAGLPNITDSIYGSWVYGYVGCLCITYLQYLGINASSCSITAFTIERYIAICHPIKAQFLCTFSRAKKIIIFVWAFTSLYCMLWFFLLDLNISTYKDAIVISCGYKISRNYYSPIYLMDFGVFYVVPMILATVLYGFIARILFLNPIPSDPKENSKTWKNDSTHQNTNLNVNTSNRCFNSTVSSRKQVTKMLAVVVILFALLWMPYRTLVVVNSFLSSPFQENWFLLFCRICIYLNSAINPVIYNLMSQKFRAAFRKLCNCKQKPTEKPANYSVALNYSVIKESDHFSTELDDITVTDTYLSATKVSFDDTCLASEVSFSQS
Sequence of Nuclear receptor subfamily 1 group I member 2 (Rattus norvegicus) (Q9R1A7 whole entry, looked up): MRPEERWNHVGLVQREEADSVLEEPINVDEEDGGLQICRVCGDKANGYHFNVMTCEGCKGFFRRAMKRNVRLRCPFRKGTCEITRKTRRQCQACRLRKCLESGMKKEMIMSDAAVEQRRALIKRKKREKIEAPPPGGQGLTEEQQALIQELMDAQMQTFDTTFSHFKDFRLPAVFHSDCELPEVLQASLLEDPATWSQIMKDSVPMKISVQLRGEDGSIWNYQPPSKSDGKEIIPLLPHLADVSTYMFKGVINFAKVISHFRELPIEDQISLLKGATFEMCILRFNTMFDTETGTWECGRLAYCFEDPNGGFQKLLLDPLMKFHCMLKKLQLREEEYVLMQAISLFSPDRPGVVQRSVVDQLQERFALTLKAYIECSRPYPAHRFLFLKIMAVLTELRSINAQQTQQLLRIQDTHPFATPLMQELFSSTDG

For the compound `Oc1ccccc1-c1nnco1`, the compound was called inactive in experiment [1], in experiment [7], in [8], in experiment [9], in [10] and in [11]. In [15], the compound was called inactive. Besides, the Potency entry in [2], in experiment [3], in experiment [4], in experiment [5], in experiment [6] and in experiment [12] was “inactive” in each case. Further, the Potency result in experiment [13] and in experiment [14] was “inactive” in each case.

Turning to `CCC(CC)CO`, the compound was classed as inactive in experiment [1], in experiment [7], in experiment [8], in experiment [9], in [10] and in experiment [11]. In experiment [15], the call was inactive. The Potency entry in experiment [2], in [3], in [4], in [5], in experiment [6] and in [12] was “inactive” each time. Besides, the Potency result in experiment [13], in experiment [14] and in experiment [16] was “inactive” in each case.

`Cc1cccc(C)c1OCC(C)N` (stereo not given): the compound was called inactive in experiment [1], in experiment [7], in [8], in experiment [9], in [10] and in experiment [11]. For the same compound, the outcome in experiment [15] was inactive. Also, the Potency entry in [2], in [3], in experiment [4], in [5], in [6] and in [12] was “inactive” throughout. The Potency result in [13], in experiment [14], in experiment [17], in experiment [19] and in [20] was “inactive” in each case. The max activation in experiment [18] is -1.45%.

In the case of `CCCCCCCC/C=C\CCCCCCCC(=O)OCCCC`, the activity change, negative = inhibition was 2.54% [at 19 µM] in [1] and -2.42% [at 18.9 µM] in experiment [4]. The activity change, negative = cytotoxicity is -4.95% [at 19 µM] in experiment [2]; 0.852% [at 18.9 µM] in experiment [5]; 0% [at 19 µM] in [6]; 0.118% [at 15.8 µM] in experiment [8]; 1.78% [at 19 µM] in [12]; 3.24% [at 19 µM] in experiment [14]. In addition, in experiment [16], the activity change, negative = cytotoxicity was 2.37% [at 19 µM]. Besides, in experiment [3], the Potency is 1.24 µM (active). In addition, the viability change, negative = cytotoxic in [7] is 2.1% [at 15.8 µM]. The results for the activation in experiment [9], in experiment [11] and in [17] were -1.96% [at 15.8 µM], 0.159% [at 11.8 µM] and 3.05% [at 19 µM], respectively. In experiment [10], the activity, negative = inhibition is 8.97% [at 10.5 µM]. Moreover, the caspase activation in experiment [13] is 0.919% [at 19 µM]. In addition, in experiment [15], the caspase-3/7 activation was -0.343% [at 19 µM].

For `CC(C)(C)c1n[nH]c(=S)n(N)c1=O`, the call in experiment [1], in experiment [7], in experiment [8], in experiment [9], in experiment [10] and in experiment [11] was inactive. In addition, the Potency result in experiment [2], in experiment [3], in experiment [4], in experiment [5], in experiment [6] and in [12] was “inactive” each time. For the same compound, the Potency result in [13], in experiment [14] and in experiment [17] was “inactive” throughout.

Consider `CC/C=C\CC1=C(C)CCC1=O`, for which the call in experiment [1], in [7], in [8], in [9], in [10] and in [11] was inactive. For the same compound, the Potency result in [2], in experiment [3], in [4], in [5], in [6] and in [12] was “inactive” in each case. The Potency result in experiment [13], in experiment [14] and in experiment [16] was “inactive” throughout. Further, in experiment [17], the Potency is 34.4 µM (active).

In the case of `Nc1cccc(O)c1`, the compound was classed as inactive in experiment [1], in experiment [7], in experiment [8], in experiment [9], in experiment [10] and in experiment [11]. Besides, the compound was called inactive in experiment [15]. For the same compound, the Potency result in [2], in experiment [3], in experiment [4], in experiment [5], in experiment [6] and in experiment [12] was “inactive” throughout. In addition, the Potency entry in experiment [13], in [14] and in [17] was “inactive” each time.

Turning to `CCCCCCCCCCl`, the call in [1], in experiment [7], in [8], in [9], in experiment [10] and in experiment [11] was inactive. The outcome in experiment [15] was inactive. Also, the Potency result in [2], in [3], in experiment [4], in experiment [5], in experiment [6] and in [12] was “inactive” each time. Besides, the Potency entry in [13], in [14] and in [16] was “inactive” in each case.
